# The list is not random: actives were taken first. Their share in the collection is about 1.1%.
# LmPK inh: inhibitors of Leishmania mexicana pyruvate kinase. Q27686. Potency, µM (top dose mostly 57.5 µM), without a hit: top-dose activity change, negative = inhibition, actives largely listed as inhibitors. actives 0.37% (n = 290,000). purified LmPK, Kinase-Glo ATP luminescence, 1 h; further: on the % scale 0 is the no-effect control and ±100 the full control effect
# Target sequence (Q27686 whole entry, looked up): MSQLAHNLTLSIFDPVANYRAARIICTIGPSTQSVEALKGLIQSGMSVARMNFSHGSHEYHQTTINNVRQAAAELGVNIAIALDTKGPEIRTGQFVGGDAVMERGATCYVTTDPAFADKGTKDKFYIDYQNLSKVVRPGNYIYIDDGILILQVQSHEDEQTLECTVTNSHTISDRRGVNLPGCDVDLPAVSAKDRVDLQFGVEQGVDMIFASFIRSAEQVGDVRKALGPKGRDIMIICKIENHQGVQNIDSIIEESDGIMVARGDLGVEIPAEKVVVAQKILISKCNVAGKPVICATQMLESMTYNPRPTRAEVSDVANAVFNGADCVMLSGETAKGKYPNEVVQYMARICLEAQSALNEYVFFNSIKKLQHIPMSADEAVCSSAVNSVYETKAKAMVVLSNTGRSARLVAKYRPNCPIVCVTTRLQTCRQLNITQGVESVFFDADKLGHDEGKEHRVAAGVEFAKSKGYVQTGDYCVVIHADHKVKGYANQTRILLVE
#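 Kinase-Glo luminescence read after 1 h RT reaction of 0.1 nM LmPK with 0.5 mM PEP and 0.1 mM ADP. Activity scaled between uninhibited and enzyme-free controls.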
# Giardia FBPA inh: Giardia lamblia aldolase inhibition | A8B2U2 | purified Giardia FBPA | Potency, µM (highest dose often 59.6 µM), for the others: at the top dose activity, negative = inhibition, usual class: inhibitors | actives 0.71% (n = 290,000); further: on the % scale 0 is the no-effect control and ±100 the full control effect; nearly all actives have a fitted effect of over 55% in size
#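 40 nM FBPA preincubated 10 min at RT with compound (up to 57.5 uM final), then substrate plus GAPDH/TPI/NAD/arsenate coupling and diaphorase/resazurin added. Fluorescence read after 20 min at RT, 525/598 nm.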
# SARS PLP yeast: SARS-CoV PLP inhibition in yeast. S. cerevisiae expressing SARS-CoV PLpro, growth rescue. Potency, µM (highest dose often 32.9 µM), for the others: at the top dose activity, positive = growth rescue, actives largely listed as activators. actives 0.19% (n = 330,000). AID 485353; calls by dose curve; further: 0% is about no effect; nearly all actives have a fitted effect of over 55% in size
# TbPYK inhibitor: T. brucei pyruvate kinase inhibition; Q57TT1; TbPYK enzyme, Kinase-Glo Plus ATP luminescence, 45 min; Potency, µM (series often up to 76.8 µM), without a hit: at the highest dose activity, negative = inhibition, usual class: inhibitors; actives 0.12% (n = 410,000); further: on the % scale 0 is the no-effect control and ±100 the full control effect; nearly all actives have a fitted effect of over 50% in size
#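 TbPYK + substrate in 50 mM TEA pH 7.2, 100 mM KCl, 10 mM MgCl2, 0.05% BSA, 0.01% Tween-20; cpd pinned; ADP 130 uM final; 45 min RT; Kinase-Glo Plus 10 min; luminescence endpoint.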
# RE007 growth inh: less growth of the S. pombe RE007 Vpr strain; S. pombe RE007 Vpr strain, BacTiter-Glo ATP luminescence, 24 h; Potency, µM (highest dose often 92.2 µM), for inactives: top-dose activity change, negative = less growth, most hits filed as inhibitors; actives 0.21% (n = 360,000); AID 651644; active means well fitted falling curve with a large enough effect; inconclusive means small, poorly fitted or top-dose-only effect; inactive means no such curve, though single readings can be large or run the other way; further: on the % scale 0 is the no-effect control and ±100 the full control effect; nearly all actives have a fitted effect of over 50% in size
#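 Fission yeast strain RE007, carrying one chromosomally integrated HIV-1 vpr copy, was seeded at OD 0.01 in PMG+AL medium with 23 nL pinned compound. After 24 h at 30 °C and 99% humidity, viability was read by BacTiter-Glo luminescence.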
# Starred values were filed as active, the others as inactive; ? = inconclusive; · = not tested or not shown; [ ] = remark or other dose. Unless noted, the call rests on the fitted dose curve; in most records, active means well fitted curve in the direction sought with a large enough effect; inconclusive means small, poorly fitted or top-dose-only effect, or another doubt; inactive means no such curve, though single readings can be large; an effect the other way counts as inactive or inconclusive. Potency means the concentration at half of the fitted maximal effect.
SMILES,LmPK inh,Giardia FBPA inh,SARS PLP yeast,TbPYK inhibitor,RE007 growth inh
Nc1nonc1C(=O)NCCN=Cc1cc(Cc2ccccc2)cc(Br)c1O,-6%,4%,-38%,5%,16µM*
COc1ccc(-n2ncc3c(N4CCN(c5cccc(C)c5)C(C)C4)ncnc32)cc1 (stereo unspecified),·,·,·,-17%,·
Fc1cccc(/C=N/Nc2cc(N3CCOCC3)ncn2)c1,0%,-3%,2.8µM*,-7%,-10%
CCC(=O)N1CCc2cc(Br)cc(S(=O)(=O)N3CCC(C(=O)N(CC)CC)CC3)c21,·,·,·,-8%,·
Cc1ccc(S(=O)(=O)NN2C(=O)/C(=C\c3ccc(Cl)cc3)SC2=S)cc1,-9%,·,2%,-4%,-9%
O=C(Oc1cccnc1)c1ccc(Cl)c(Cl)c1,3%,4%,-9%,-4%,32µM*
CC1(C)CCC2=C(O1)c1ccccc1C(=O)C2=O,·,1.6µM*,·,·,·
O=C(/C=C/Nc1ccc(F)cc1F)c1cccs1,8.9µM*,-14%,13%,?,-29%
CCc1cnc2c(c1SC(C(C)=O)C(=O)N(C)C)c(=O)n(C)c(=O)n2C (stereo unspecified),·,·,·,14µM*,·
Cc1nn(C)cc1-c1n[nH]c(=S)n1-c1ccc(Cl)cc1,7.9µM*,-16%,-7%,?,11%
Cc1ccc(Cl)cc1N1CCN(C(=O)COc2cc(=O)n(C)c3ccccc23)CC1,·,·,·,5%,·
Cc1[nH][nH]c(=O)c1C(c1ccc(-c2cccc(C(=O)O)c2)o1)c1c(C)[nH][nH]c1=O,4%,20µM*,0%,-9%,2%
O=C(O)c1ccccc1-c1c2cc(Br)c(=O)cc-2oc2[c]([Hg])c(O)c(Br)cc12,·,22µM*,·,?,·
CCN(CC)c1nn2c(=O)c(C(=O)NCc3cccc(C)c3)cnc2s1,·,·,·,7%,·
O=C(NC(=S)Nc1ccc(Br)cn1)c1cccnc1,3%,-10%,0%,2%,-4%
CCCCn1c(-c2csc(CCC)c2)n[nH]c1=S,22µM*,-1%,-5%,?,6%
Cc1ccc(/C=C2\C(=O)NC(=S)N(c3ccccc3F)C2=O)s1,8%,-10%,-91%,32µM*,-1%
Oc1ccc(N=Cc2ccc(O)c(O)c2)cc1,-13%,1.6µM*,-12%,?,-8%
COc1ccc(CCn2c(-c3ccc(Cl)cc3)n[nH]c2=S)cc1OC,1%,2%,1%,?,43%
CCc1cc(-c2n[nH]c(=S)n2-c2ccccc2C)cs1,28µM*,3%,-1%,?,5%
CCc1cccc(-n2c(=O)c3cccnc3n2CC(=O)NCc2ccccc2Cl)c1,·,·,·,-5%,·
CCOc1ccc(C(=O)N2CCN(Cc3cc(=O)n4nc(-c5cccc(OC)c5)sc4n3)CC2)cc1,·,·,·,0%,·
CCOC(=O)C1=C(O)c2ccccc2C(=O)/C1=C\c1ccc(CC)cc1,?,7.9µM*,-45%,?,?
CCc1ccc(-n2c(Cc3ccccc3)n[nH]c2=S)cc1,-5%,3%,1%,4µM*,-4%
COc1ccc(C(=O)NC(=S)Nc2ccc(S(N)(=O)=O)cc2)cc1,3%,?,-1%,-1%,-23%
SMILES,LmPK inh,Giardia FBPA inh,SARS PLP yeast,TbPYK inhibitor,RE007 growth inh
Fc1ccc(-c2csc(=S)[nH]2)cc1,3%,12%,0%,?,15%
CCOC(=O)C1=C(Cc2ccc(C)cc2)C(=O)c2ccccc2C1=O,-20%,4µM*,-39%,·,·
CNC(=O)c1ccsc1NC(=O)c1ccc(S(=O)(=O)N2CCCc3ccccc32)cc1,7%,-6%,-29%,-19%,7%
COc1ccc(N2C(=O)CC(Sc3n[nH]c(-c4cccc(C)c4)n3)C2=O)cc1 (stereo unspecified),5%,-22%,-4%,-14%,20µM*
CC(=O)C1=C(C)NC(SCC(N)=O)=C(C#N)C1C (stereo unspecified),15%,?,4%,8.9µM*,2%
FC(F)(F)c1ccc(Cl)c(-n2c(Cc3cccs3)n[nH]c2=S)c1,8.9µM*,-4%,-1%,?,17%
CC(=O)c1ccc(N2CCN(C(=O)NCc3noc4ccc(C)cc34)CC2)cc1,·,·,·,0%,·
C=CCOc1c(Br)cc(CNc2ccc(NC(=O)C(C)C)c(OC)c2)cc1OCC,3%,8.9µM*,1%,3%,3%
CCCCn1c(NC(=O)c2ccco2)c(S(=O)(=O)c2ccc(C)cc2)c2nc3ccccc3nc21,-4%,?,-1%,-4%,-13%
CCCCn1c(-c2ccc([N+](=O)[O-])cc2)n[nH]c1=S,?,3%,1%,1.1µM*,10%
O=C1C=CC(=Nc2ccc3c(c2)Cc2ccccc2-3)O1,·,·,·,-1%,28µM*
CCCc1cc(C(=O)Nc2cccnc2)no1,11µM*,-1%,-4%,4%,-28%
Cc1c(C(=O)NCC(c2ccc(Cl)cc2)N2CCOCC2)oc2ccccc12 (stereo unspecified),·,·,·,4%,·
O=C(/C=C/c1ccco1)Nc1cccnc1Cl,16µM*,-20%,-3%,?,-2%
CC1CCN(C(=O)c2cccc(NC(=O)c3nsc4ccccc34)c2)CC1,·,·,·,5%,·
CCN(CC)c1ccc(/C=C2\CCC(/C=C(\C#N)C(=O)Nc3ccccc3F)=C2N2CCOCC2)cc1,11µM*,-1%,2%,-19%,-4%
O=C(/C=C/c1ccc([N+](=O)[O-])cc1)c1cccnc1,-3%,5%,-95%,-20%,16µM*
COc1ccc(OC)c(C2CC(=O)N3CN(c4ccccc4F)CSC3=C2C#N)c1 (stereo unspecified),-9%,?,12%,?,-11%
COc1ccc(Cl)cc1NC(=O)Cn1ccn(-c2cc(C)cc(C)c2)c(=O)c1=O,·,·,·,3%,·
CC(C)c1ccc(N2C(=O)CC(Sc3ncn[nH]3)C2=O)cc1 (stereo unspecified),2%,?,-35%,-18%,56µM*
COCCCNC(=O)COc1ccc(Cl)c(C)c1,-2%,3%,-1%,-3%,13%
Oc1ccc(CNc2ccc(F)cc2)c2cccnc12,18%,0%,12%,-11%,?
CCOC(=O)c1cc(-c2ccc(OC)cc2)n(CCC(=O)NC2CCC(C)CC2)c1C (stereo unspecified),·,·,·,-3%,·
CC(=O)C1=C(C)NC(SCC(=O)c2ccc(F)cc2)=C(C#N)C1CC(C)C (stereo unspecified),23%,-18%,12%,14µM*,-15%

# Bioassay records (PubChem)
